Rows were chosen to be rich in hits. Some 3.2% of all compounds tested hit in one or more screens of this group.
Tau FP inhib = qHTS for Inhibitors of Tau Fibril Formation, Fluorescence Polarization. K18 P301L tau heparin fibrillization, Alexa594 FP, 6 h. hit rate 0.39% among 280,000. Microtubule-associated protein tau (Homo sapiens), P10636. Potency, µM (highest dose often 57.7 µM), actives largely listed as inhibitors; note: nearly all actives have a fitted effect of over 55% in size
Target sequence (P10636 561-689 P618L limits assumed): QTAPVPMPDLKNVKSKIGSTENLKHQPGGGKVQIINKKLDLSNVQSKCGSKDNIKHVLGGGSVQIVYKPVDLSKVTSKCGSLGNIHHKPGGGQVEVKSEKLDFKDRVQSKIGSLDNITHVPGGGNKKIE
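Read-out: fluorescence polarization of Alexa 594-labeled tau (0.24 uM), 555 nm excitation, 632 nm emission. Mixtures held 15 uM unlabeled K18 P301L, compound and 20 uM heparin, pH 7 acetate buffer, incubated 6 hr at 37 C.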
TRb SRC2 PPI = qHTS for Inhibitors of the Interaction of Thyroid Hormone Receptor and Steroid Receptor Coregulator 2. Thyroid hormone receptor beta (Homo sapiens), P10828. TRbeta-SRC2 peptide binding, fluorescence polarization; receptor liganded with 1 µM T3. Potency, µM (top dose mostly 106 µM), actives largely listed as inhibitors. hit rate 0.065% among 280,000. AID 1469, 2008; note: nearly all actives have a fitted effect of over 50% in size
Target sequence (P10828 whole entry, looked up): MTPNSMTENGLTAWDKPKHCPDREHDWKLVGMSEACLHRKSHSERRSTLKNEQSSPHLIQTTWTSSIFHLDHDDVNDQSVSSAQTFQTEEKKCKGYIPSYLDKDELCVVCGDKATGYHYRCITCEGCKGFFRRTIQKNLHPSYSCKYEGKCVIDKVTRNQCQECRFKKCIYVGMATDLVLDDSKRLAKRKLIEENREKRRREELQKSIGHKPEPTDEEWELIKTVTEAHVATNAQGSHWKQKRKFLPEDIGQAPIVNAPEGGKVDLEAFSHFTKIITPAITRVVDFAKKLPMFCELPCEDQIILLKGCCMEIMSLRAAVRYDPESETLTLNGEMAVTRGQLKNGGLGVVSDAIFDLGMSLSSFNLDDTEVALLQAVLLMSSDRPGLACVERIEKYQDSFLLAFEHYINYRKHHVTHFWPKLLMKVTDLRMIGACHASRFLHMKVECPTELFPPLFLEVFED
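Assay buffer: 20 mM Tris-HCl, 100 mM NaCl, 10% glycerol, 1 mM EDTA, 0.01% NP-40, 1 mM DTT, 1 uM T3, 5% DMSO; TRb LBD 0.6 uM, Texas Red SRC2 20 nM; FP after 5 hr.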
TR SRC2 fluor cs = Total Fluorescence Counterscreen for Inhibitors of the Interaction of Thyroid Hormone Receptor and Steroid Receptor Coregulator 2 | hit rate 0.29% among 280,000 | AID 1479, 2009 | Potency, µM (titrated, usually from 106 µM) | TRb/SRC2 Texas Red total fluorescence interference; active = well fitted curve in either direction with a large enough effect; inconclusive = small, poorly fitted or top-dose-only effect
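Flags fluorescent or light-absorbing compounds by total fluorescence, S + 2P, at 555 nm excitation and 632 nm emission. Mixture: 20 nM Texas Red SRC2 peptide, 0.6 uM human TRb LBD, 1 uM T3, 5% DMSO; compound exposure 5 h at ambient temperature.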
Tau ThT inhib = qHTS for Inhibitors of Tau Fibril Formation, Thioflavin T Binding; Microtubule-associated protein tau (Homo sapiens), P10636; recombinant tau K18 P301L, heparin-induced fibrillization, ThT fluorescence; Potency, µM (series often up to 57.4 µM), usual class: inhibitors; hit rate 2.1% among 270,000; AID 1460, 2008; note: nearly all actives have a fitted effect of over 55% in size
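Fibril formation assay: tau K18 P301L at 15 uM with trace Alexa 594 label, heparin inducer 20 uM, pH 7 sodium acetate buffer, 37 C for 6 hr; endpoint ThT signal.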
Tau fluor counter = Counterscreen qHTS for Inhibitors of Tau Fibril Formation, Fluorescence Polarization; tau K18 P301L Alexa594 fluorescence, heparin fibrillization; Potency, µM (highest dose often 57.7 µM); hit rate 0.93% among 280,000; note: nearly all actives have a fitted effect of over 55% in size
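Human tau K18 P301L (15 uM unlabeled, 0.24 uM Alexa 594-labeled) in 100 mM sodium acetate pH 7 with 20 uM heparin, 6 hr at 37 C. ThT 30 uM added, 1 hr ambient; Alexa 594 FP and total fluorescence read at 555/632 nm.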
GoLoco inh red = qHTS Assay for Inhibitors of RGS12 GoLoco Motif Activity (Red Fluorophore); Guanine nucleotide-binding protein G(i) subunit alpha-1 (Homo sapiens), P63096; Gai1:RGS12 GoLoco peptide FP, rhodamine, 10 min; Potency, µM (titrated, usually from 61.6 µM), actives largely listed as inhibitors; hit rate 0.44% among 230,000; AID 880, 2007; active = well fitted inhibition curve with a large enough effect, not every such curve was filed as active; inactive = no such curve, though single readings can be large or run the other way; note: nearly all actives have a fitted effect of over 30% in size
Numbers stand for hits; - = inactive; ? = inconclusive; . = not tested or not shown; [ ] = remark or other dose. Unless noted, calls come from the whole dose curve; as a rule, active = well fitted curve in the direction sought with a large enough effect; inconclusive = small, poorly fitted or top-dose-only effect, or another doubt; inactive = no such curve, though single readings can be large; an effect the other way counts as inactive or inconclusive.

SMILES	Tau FP inhib	TRb SRC2 PPI	TR SRC2 fluor cs	Tau ThT inhib	Tau fluor counter	GoLoco inh red
Cc1csc(NC(=O)c2sc3nc(-c4cccs4)ccc3c2N)n1	-	-	-	7.94µM	?	-
COC(=O)C1CCC(C(=O)OC)CC1 (configuration not stated)	.	-	-	.	.	.
Cc1cc(C)cc(NC(=O)Nc2ccc(-n3ccc(C(F)(F)F)n3)cc2)c1	18µM	-	-	-	?	-
N=C1/C(=C\c2ccc(-c3cc(Cl)cc(Cl)c3)o2)C(=O)N=C2SC=C(c3ccccc3)N12	-	-	-	3.98µM	-	-
Cc1[nH][nH]c(=O)c1C(c1ccc(-c2ccc(Cl)c(Cl)c2)o1)c1c(C)[nH][nH]c1=O	?	14µM	-	8.9µM	?	-
O=C(CCS(=O)(=O)c1cccc2nsnc12)Nc1ccc(F)cc1	-	-	-	?	-	.
Cc1nc(Nc2ccccc2)c2nc(-c3ccccc3)n(CCCN3CCCCC3C)c2n1 (configuration not stated)	-	-	-	-	-	-
C[n+]1cnc(-c2ccccc2)cc1-c1ccccc1	-	-	-	-	-	14µM
COC(=O)c1c(Oc2ccc(OC)cc2)nnc(-c2ccccc2)c1-c1ccccc1	-	-	794µM[quencher]	-	-	.
CC(C)c1cnc2c(c1SCC(=O)Nc1ccccc1C(F)(F)F)c(=O)n(C)c(=O)n2C	-	-	-	-	-	.
CCc1ccc(NC(=O)CC2C(=O)N(c3cccc(OC)c3)C(=O)N2Cc2ccco2)cc1 (configuration not stated)	-	-	-	-	-	.
O=[N+]([O-])c1ccc(/C=C/c2ccncc2)cc1	-	-	-	?	-	-
O=C(c1ccco1)[C@@H]1[C@@H]2C(=O)N(c3ccc(F)cc3)C(=O)[C@@H]2[C@H]2C=Cc3ccccc3N21	?	-	-	14µM	-	-
COc1cc(C2c3c(oc4ccccc4c3=O)C(=O)N2c2ccccn2)cc(OC)c1OC (configuration not stated)	-	-	0.04µM[quencher]	-	-	.
COC(=O)C(NS(=O)(=O)c1ccc(C)cc1)c1ccccc1 (configuration not stated)	-	-	-	-	-	-
O=C(C1CCCN(S(=O)(=O)c2cccs2)C1)N1CCN(c2ccccc2F)CC1 (configuration not stated)	-	-	-	-	-	.
O=S(=O)(c1cccs1)N1CN(Cc2ccco2)c2nc3ccccc3nc21	?	?	?	22.4µM	?	-
COc1cccc(OCc2cc(/C=N/Nc3ccc(C(=O)O)cc3)ccc2OC)c1	-	-	-	?	11µM[quencher]	-
Cc1cc(C)c(S(=O)(=O)ON2C(=O)c3ccccc3C2=O)cc1C	?	-	-	?	-	-
CCCN(CCC)C1=CC(=[N+]2CCCC2)CC(C)(C)C1	-	-	-	-	-	7.94µM
O=C(/C=C/c1ccc(Cl)c([N+](=O)[O-])c1)Nc1ccc(N2CCCC2)cc1	-	-	-	0.89µM	18µM[quencher]	-
COc1ccc(N/N=C(/N=Nc2nc(C)cc(=O)[nH]2)c2ccccc2)cc1	-	-	-	4.5µM	?	-
NC1=NC(=O)/C(=C\c2ccco2)S1	?	-	-	18µM	?	-
CCc1cccc2c1NC1(CCCC1)CC2C (configuration not stated)	-	28µM	?	?	-	-
N#C/C(=C\c1ccc(Sc2ccccc2)o1)c1nc2ccccc2[nH]1	?	-	-	-	-	-
SMILES	Tau FP inhib	TRb SRC2 PPI	TR SRC2 fluor cs	Tau ThT inhib	Tau fluor counter	GoLoco inh red
Cc1ccc(/C=C2/CNC/C(=C\c3ccc(C)cc3)C2=O)cc1	.	-	-	.	.	.
Cc1[nH]c2ccc(Br)cc2c1CCNC(=O)c1cc2ccccc2oc1=O	?	-	-	?	?	.
O=C(O)CC(CC(=O)O)C(=O)O	.	.	.	.	.	-[14.2 µM]
C[C@H]1Cc2c(COc3ccccc3)nc3c(c2CO1)CN(S(=O)(=O)c1ccc(C#N)cc1)CC3	-[11.6 µM]	-[11.2 µM]	-[11.2 µM]	-[11.5 µM]	-[11.6 µM]	-[14.2 µM]
Cc1nc(-c2ccc(NC(=O)c3ccccc3)cc2)cs1	-[2.34 µM]	-	-	-	-	-
Cc1cc(F)ccc1S(=O)(=O)Nc1ccccc1C(=O)Nc1ccccc1-c1nc2ccccc2[nH]1	12.6µM	-	-	-	?	-
CC(=O)Nc1cccc(C(=O)/C=C/c2ccc(N(C)C)cc2)c1	-	-	-	25.1µM	15.8µM[quencher]	-
N#C/C(=C\c1ccc(-c2cc(Cl)ccc2Cl)o1)C(=O)Nc1ccccc1C(=O)O	-	-	-	7.08µM	-	.
NS(=O)(=O)c1ccc(N=Nc2ccc(=O)[nH]c2O)cc1	-	-	-	15.8µM	-	-
NNc1nc2c(Cl)ccc(Cl)c2s1	?	-	-	11µM	10µM[quencher]	-
COc1cccc(Cn2c(=O)c(-c3cccs3)nc3cnc(Nc4cccc(OC)c4)nc32)c1	.	.	.	.	.	-
COc1cccc(C(=O)CN2CCN(S(=O)(=O)c3ccc(Cl)cc3)CC2)c1	-	-	-	-	-	.
COc1ccc(CCN=Cc2c(C)[nH]n(-c3ccc([N+](=O)[O-])cc3)c2=O)cc1OC	-	-	-	?	-	-

Screening data as filed in PubChem.
